Assay outcomes from PubChem BioAssay.
Sampled rows, rich in hits. Any-hit rate of the full collection: about 8.1%.
RORg inh – qHTS for inhibitors of ROR gamma transcriptional activity; Nuclear receptor ROR-gamma (Mus musculus), P51450; Drosophila S2 Gal4-RORgamma UAS-luciferase reporter, 20 h; Potency, µM (series often up to 53.6 µM), for the others: top-dose activity change, negative = inhibition, hits mostly inhibitors; hit rate 5.4% among 310,000; further: on the % scale 0 is the no-effect control and ±100 the full control effect; nearly all actives have a fitted effect of over 60% in size
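Using a luciferase readout, inhibitors were identified by reduced reporter activity in Drosophila cells coexpressing a copper-inducible Gal4–ROR gamma fusion and UAS-driven Photinus luciferase, incubated 20 hr after 700 uM copper sulfate.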
VP16 counter – VP16 counterscreen qHTS for inhibitors of ROR gamma transcriptional activity; Drosophila S2 Gal4-VP16 UAS-luciferase, luminescence, 20 h; Potency, µM (series often up to 53.6 µM), for inactives: at the highest dose activity, negative = inhibition, actives largely listed as inhibitors; hit rate 3.5% among 310,000;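 further: Gal4-VP16 expression switched on by copper sulfate through the metallothionein promoter; on the % scale 0 is the no-effect control and ±100 the full control effect; nearly all actives have a fitted effect of over 50% in size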
Epigenetic reg – Quantitative High-Throughput Screen for Regulators of Epigenetic Control; murine LDR cells, GFP reporter derepression, 30 h; AID 1865, 2009; hit rate 0.2% among 280,000; Potency, µM (titrated, usually from 53.9 µM), without a hit: at the top dose GFP activation, most hits filed as activators; further: % of control where 0% means no effect; nearly all actives have a fitted effect of over 60% in size
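Murine LDR cells bearing a silenced CMV-driven GFP reporter were exposed to compound for 30 h at 37 C. After PBS washes, GFP-positive cells (20-120 um objects) counted by laser-scanning microplate cytometry.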
PINK1 expr mod – A Quantitative High throughput Screen to Identify Chemical Modulators of PINK1 Expression; PINK1 immunofluorescence, high-content cytometry, 24 h; hit rate 0.2% among 410,000; Potency, µM (doses to about 76.6 µM), for inactives: at the highest dose activation (PINK1 increase), hits mostly activators; active means well fitted activation curve with a large enough effect; inconclusive means small, poorly fitted or top-dose-only effect; cell line not stated here; further: % of control where 0% means no effect; nearly all actives have a fitted effect of over 65% in size
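Decision-based qHTS: stable cells, 24 h exposure to five compound concentrations, CCCP as control. Fixed cells stained for PINK1 plus nuclear, mitochondrial and cell markers, cytometer read.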
Sfp inh – qHTS Assay for Inhibitors of Bacillus subtilis Sfp phosphopantetheinyl transferase (PPTase) | 4'-phosphopantetheinyl transferase ffp (Bacillus subtilis), Q9F4F7 | Biochemical Sfp PPTase activity, qHTS | Potency, µM, for inactives: largest response in the series, negative = inhibition, most hits filed as inhibitors | hit rate 3.5% among 310,000;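 further: the enzyme is Sfp with the accession as filed and its product quenches rhodamine fluorescence; 0% = enzyme reaction without inhibitor and -100% = no enzyme wells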
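Reaction rates are the 30-min fluorescence difference (ex 525, em 598 nm) in wells containing 15 nM Sfp, 5 uM rhodamine-CoA and 12.5 uM BHQ-2-YbbR at pH 7.6 with 10 mM MgCl2.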
ClpP mod – qHTS Assay for Activators of ClpP | ATP-dependent Clp protease proteolytic subunit (Bacillus subtilis (strain 168)), P80244 | purified B. subtilis ClpP, FRET peptide cleavage, 20 min | Potency, µM (series often up to 57.5 µM), inactives show at the highest dose activity change, negative = active | hit rate 1.9% among 340,000 | AID 651965, 2013; active means well fitted falling curve with a large enough effect; inconclusive means small, poorly fitted or top-dose-only effect; inactive means no such curve, though single readings can be large or run the other way; further: the source files actives as falling curves though it sought activators and does not explain the sign; nearly all actives have a fitted effect of over 65% in size
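Buffer: 100 mM Tris/HCl pH8, 100 mM KCl, 0.05% low protease BSA, 2.5% glycerol, 0.01% Tween-20. ClpP 10 microg/mL final; 20 min RT; delta FRET normalized to ADEP and DMSO controls.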
* = called active by the depositor; ? = inconclusive; / = not tested or not shown; ! = not active in a repeat; [ ] = another dose, or the depositor's remark. Unless noted, the call rests on the fitted dose curve; in most records, active means well fitted curve in the direction sought with a large enough effect; inconclusive means small, poorly fitted or top-dose-only effect, or another doubt; inactive means no such curve, though single readings can be large; an effect the other way counts as inactive or inconclusive. Potency means the concentration at half of the fitted maximal effect.

SMILES	RORg inh	VP16 counter	Epigenetic reg	PINK1 expr mod	Sfp inh	ClpP mod
CCOc1nc(-c2ccncc2)nc2ccccc12	13%	?	-2%	2%[38.3 µM]	2%	0%
Cc1ccccc1NC(=S)N1CCN(c2ccccc2)CC1	10µM*	20µM*	/	2%	11%	/
O=C(OCC#CCSc1nnc(-c2cccc3ccccc23)o1)c1cccs1	-11%	-1%	-1%	1%	12%	28µM*!
CC(C)c1ccc(/C=C2\C=Cc3ccccc32)cc1	/	/	/	1%	/	-1%
Cc1ccc(-c2nc3scc(CCNS(=O)(=O)c4ccc(C)c(C)c4)n3n2)cc1	/	/	2%	4%	/	1%
O=C(NCc1ccc(F)cc1)c1ccc(S(=O)(=O)Nc2cccc(C(F)(F)F)c2)cc1	?	?	-1%	24%	21%	14µM*
CCOc1cccc(/C=N/NC(=S)Nc2cc(S(=O)(=O)N3CCOCC3)ccc2N2CCOCC2)c1O	?	10µM*	-1%	-1%	8%	-4%
CCc1nnc(NC(=O)CCC(=O)N2CCN(Cc3ccccc3)CC2)s1	5%	-7%	-2%	-6%[38.3 µM]	8%	-1%
C/C(=N/NC(=O)c1ccco1)c1ccc(Br)s1	13µM*	?	/	0%	6%	-17%
COc1ccc(CC(=O)N2N=C(C)CC2(O)C(F)(F)F)cc1OC (stereo not drawn)	?	?	-5%	-1%	21%	-1%
Cc1ccc(C)c(-n2[nH]c3c4c(ccc3c2=O)C(=O)c2ccccc2C4=O)c1	6.3µM*	-23%	0%	-2%	-8%	0%
CC1CCCCN1CCn1c(=S)[nH]c2cc3c(cc2c1=O)OCO3 (stereo not drawn)	11µM*	?	-1%	0%	-7%	0%
COc1cc(OC)c(C(=O)N2CCN(c3ccccn3)CC2)cc1OC	/	/	/	6%	17%	?
COC(=O)c1cccc(NC(=O)c2onc3c2CCCC3)c1	7.1µM*	?	1%	?	4%	1%
CCc1nnc(SCc2nc(-c3ccc(OC)cc3)oc2C)c2cc3sccc3n12	/	/	-2%	1%	/	?
N[C@H](C(=O)N[C@@H]1C(=O)N2C(C(=O)O)=C(Cl)CS[C@@H]12)c1ccccc1	0%[16.9 µM]	-2%[17 µM]	4%[16.9 µM]	/	35µM*!	/
Cc1ccc(C23CC4CC(CC(NC(=O)N5CCN(C)CC5)(C4)C2)C3)cc1	13µM*	-23%	-2%	2%	6%	-2%
CCCCOc1ccc(/C=N/NC(=S)Nc2cc(C)ccc2C)cc1	6.3µM*	5µM*	3%	/	6%	-8%
CC(C)n1ncc2c(C(=O)NCCc3ccc(F)cc3)cc(C3CC3)nc21	/	/	/	?	/	32µM*
CCc1ccc(S(=O)(=O)Nc2cc3c(cc2C)n(C)c(=O)c(=O)n3C)cc1	/	/	0%	0%	/	-6%
CCOC(=O)N1CCN(CC(=O)Nc2ccc(Oc3ccccc3)cc2)CC1	3%	5%	5%	1%	-3%	28µM*
CC(C)n1nc(C(=O)Nc2nc3ccc(S(C)(=O)=O)cc3s2)c2ccccc2c1=O	1%	-1%	5%	13%[38.3 µM]	16%	-2%
O=c1[nH]c2ccc(NC(=S)Nc3ccccc3Cl)cc2[nH]1	-43%	-3%	-1%	-2%	50µM*	-2%
Cc1cccc(Cn2cccc2/C=C2/C(=N)N3C=CSC3=NC2=O)c1	8.9µM*	7.9µM*	-1%	6%	?	-5%
CCC(Sc1ncnc2c1c(-c1ccccc1)cn2-c1ccc(OC)cc1)C(=O)OC (stereo not drawn)	85%	5%	-1%	2%	1%	32µM*
Cc1ccccc1C(=O)Nc1nc2nc(C)c(C)c(=O)n2[nH]1	/	/	-2%	0%	/	-5%
CC1(C)C2CC=C(/C=N/NC(=O)c3ccccc3Br)C1C2 (stereo not drawn)	2%	-4%	0%	9%	15%	-3%
Cc1nn(C)cc1-c1n[nH]c(=S)n1-c1ccc(Cl)cc1	?	-4%	5%	0%	?	-1%
